Assay outcomes from PubChem BioAssay.
Compounds with a hit are over-represented: about 2.1% of the library has one in this group of screens.
PAX8 reporter – inhibitors of PAX8-driven TPO luciferase reporter, primary screen, RMG-I cells, single concentration; SteadyGlo, 24 h; inhibition, % at 12.6 µM; 1.2% of 360,000 active;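 active = mean replicate inhibition at least 60% with every replicate also reaching 60%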;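 note: luciferase light reporting Pax8 driven TPO promoter activity; plate controls were median of neutral control wells for no effect and mitoxantrone controls for full effect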
KKLEB cytotox – cytotoxicity in KKLEB CF airway cells, primary screen, cytotoxicity control for CF NF-kB inhibitor project, cell-based, uHTS, fluorescence assay plates. AID 602141, 2011. activity change (cytotoxicity), % at 5 µM. KKLEB CF airway cells viability, ATPlite luminescence, overnight; hits give low values; cells stimulated with P. aeruginosa culture filtrate. 0.36% of 360,000 active;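 active = corrected activity change at or below -50% at 5 µM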
EWS-Fli block – EWS/Fli-driven NR0B1 reporter inhibitors, primary screen, A673 cells, NR0B1 luciferase, luminescence, MLPCN library; inhibition, % at 12.6 µM; AID 651661, 2012; viability-normalised; 0.67% of 350,000 active;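 active = mean inhibition of at least 50% after viability correction, with every replicate also passing that limit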;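 note: firefly luciferase signal divided by Alamar Blue viability fluorescence both relative to DMSO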
HIF-2a block – HIF-2a reporter inhibitors, primary screen, luminescence, 786-0 RCC cells | inhibition, % at 18.8 µM | 0.72% of 360,000 active | AID 624352, 2012 | 786-0 RCC cells HIF-2a reporter, luciferase luminescence, overnight;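 active = inhibition of the luminescence signal of 40% or more relative to plate controls, in a single-dose primary screen at 18.75 µM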
CF NFkB block – inhibitors of PAF-induced NF-kB signaling, primary screen, cell-based, GFP fluorescence, uHTS. KKLEB NF-kB-GFP reporter, GFP fluorescence overnight. 0.86% of 360,000 active. AID 588850, 2011. inhibition, % at 5 µM;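 active = at least 50% inhibition at 5 µM, scaled per plate between neutral and stimulator controls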;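 note: PAF is a Pseudomonas aeruginosa culture filtrate used as stimulus; plate controls were PAF-stimulated DMSO wells for no effect and unstimulated DMSO wells for full effect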
CF NFkB inh conf – inhibitors of PAF-induced NF-kB signaling, retest, confirmation, cell-based, GFP fluorescence, single concentration; shares compounds with CF NFkB block; KKLEB CF airway cells, overnight; inhibition, % at 5 µM; 64% of 1,300 active; AID 602472, 2012; in the data active = inhibition above about 40%;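 note: stimulus PAF is a Pseudomonas aeruginosa filtrate and not platelet activating factor; plate controls were DMSO wells with stimulus for no effect and unstimulated DMSO wells for full effect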
Mdm2 MdmX conf – retested Mdm2-MdmX interaction blockers, confirmation, cell-based, luminescence, single concentration, set 2; shares compounds with HIF-2a block; 99% of 740 active; AID 504601, 2011; inhibition, % at 8 µM; SaOS-2 split-luciferase Mdm2/MdmX complementation;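 active = mean inhibition of the luminescence signal across two replicates at or above 26 percent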
Target sequence (O15151 whole entry, looked up): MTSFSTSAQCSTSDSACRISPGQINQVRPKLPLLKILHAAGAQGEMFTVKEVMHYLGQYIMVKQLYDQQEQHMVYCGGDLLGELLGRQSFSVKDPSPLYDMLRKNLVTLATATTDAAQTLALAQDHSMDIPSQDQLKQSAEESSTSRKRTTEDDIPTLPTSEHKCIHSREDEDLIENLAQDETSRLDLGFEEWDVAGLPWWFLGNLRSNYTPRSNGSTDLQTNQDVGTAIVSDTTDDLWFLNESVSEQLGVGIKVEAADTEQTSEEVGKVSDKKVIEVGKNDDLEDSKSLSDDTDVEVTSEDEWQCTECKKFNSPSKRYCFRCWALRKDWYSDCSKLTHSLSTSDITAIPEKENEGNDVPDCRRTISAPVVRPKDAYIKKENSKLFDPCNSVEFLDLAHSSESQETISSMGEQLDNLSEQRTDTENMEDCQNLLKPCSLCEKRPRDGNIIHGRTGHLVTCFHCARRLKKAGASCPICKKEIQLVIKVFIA
Target sequence (Q00987 whole entry, looked up): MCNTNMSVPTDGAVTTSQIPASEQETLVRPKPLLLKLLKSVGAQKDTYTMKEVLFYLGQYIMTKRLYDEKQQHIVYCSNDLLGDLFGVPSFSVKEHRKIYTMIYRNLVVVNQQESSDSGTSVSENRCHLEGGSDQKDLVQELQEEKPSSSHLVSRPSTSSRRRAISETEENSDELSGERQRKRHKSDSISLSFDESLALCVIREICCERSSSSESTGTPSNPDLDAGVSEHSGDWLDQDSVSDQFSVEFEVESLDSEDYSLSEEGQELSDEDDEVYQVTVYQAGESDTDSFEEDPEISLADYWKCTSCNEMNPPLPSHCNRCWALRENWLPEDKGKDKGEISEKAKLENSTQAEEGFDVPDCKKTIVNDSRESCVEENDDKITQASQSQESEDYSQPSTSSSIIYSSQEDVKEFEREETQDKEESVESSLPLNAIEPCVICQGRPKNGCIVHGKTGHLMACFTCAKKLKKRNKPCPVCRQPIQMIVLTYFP
HIF-2a conf – HIF-2a reporter inhibitor retest, confirmation, luminescence, 786-0 RCC cells; shares compounds with HIF-2a block; HIF-2a luciferase reporter luminescence, overnight; inhibition, % at 18.8 µM; 56% of 1,800 active; AID 651580, 2012;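 active = mean inhibition across four replicates of at least 40 percent at the single tested concentration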
HIF-1a counter – HIF-1a luciferase reporter signal reduction – MiaPaCa-2 cells, single concentration, counter-screen for HIF-2a inhibitor project, confirmation; shares compounds with HIF-2a block; MiaPaCa-2 HIF-1a luciferase reporter, desferoxamine, overnight; inhibition, % at 18.8 µM; 72% of 1,800 active; AID 651589, 2012;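 active = mean inhibition of the reporter signal across four replicates at the single tested dose of 50% or more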
Active calls of the source: *.

For Nc1ncnc2c1c(-c1ccc(Oc3ccccc3)cc1)cn2C1CCCC1 the results were PAX8 reporter 27, KKLEB cytotox -10, EWS-Fli block 18, HIF-2a block 67*, CF NFkB block 53*, CF NFkB inh conf 81*, HIF-2a conf 55* and HIF-1a counter 65*.
Cc1nc2ccccn2c1C(=O)/C=C/c1cccc([N+](=O)[O-])c1 was read as PAX8 reporter 8, KKLEB cytotox 1, EWS-Fli block 13, HIF-2a block 75*, CF NFkB block 71*, CF NFkB inh conf 2, HIF-2a conf 2 and HIF-1a counter 33.
`CCOc1ccc(-n2c(C)c(C(C)=O)c3cc(OC(C)=O)ccc32)cc1` gave PAX8 reporter -15, KKLEB cytotox 2, EWS-Fli block -4, HIF-2a block 22, CF NFkB block 76*, CF NFkB inh conf 87* and Mdm2 MdmX conf 89*.
For C[C@@H]1CCCCO[C@@H](CN(C)Cc2ccc(C(=O)O)cc2)[C@@H](C)CN([C@H](C)CO)C(=O)c2cc(NS(=O)(=O)c3ccc(Cl)cc3)ccc2O1 the results were PAX8 reporter -5 and EWS-Fli block 0.
`C[C@@H]1[C@@H](Sc2ccccc2)CC(=O)O[C@@H]1c1ccc(-c2ccccc2)cc1` gave PAX8 reporter 24, KKLEB cytotox -48, EWS-Fli block 13, HIF-2a block 98*, CF NFkB block 62*, CF NFkB inh conf -74, Mdm2 MdmX conf 103*, HIF-2a conf 6 and HIF-1a counter 101*.
`CS(=O)(=O)c1ccc(NC(=O)c2cccc(-n3cnnn3)c2)cc1` gave PAX8 reporter 2, KKLEB cytotox 5, EWS-Fli block -4, HIF-2a block 8 and CF NFkB block 18.
`COc1nc(-c2ccccc2)ccc1-c1noc(-c2cccnc2)n1` gave KKLEB cytotox 10, HIF-2a block -78 and CF NFkB block 1.
Screening COc1ccc(S(=O)(=O)Nc2cccc3c2O[C@H](CN(C)S(=O)(=O)c2ccc(C)cc2)[C@H](C)CN([C@@H](C)CO)C3=O)cc1 returned PAX8 reporter -13 and EWS-Fli block -6.
CC(NC(=O)c1ccc([N+](=O)[O-])o1)C1CC2CCC1C2 (stereo not given) was read as KKLEB cytotox -9, HIF-2a block 7, CF NFkB block 62* and CF NFkB inh conf 25.
For C#CCN(C[C@@H]1[C@@H](OC(=O)NCc2ccco2)[C@@H](OC(=O)NCc2ccco2)Cn2c(=O)ccc(=O)n21)S(=O)(=O)c1ccc(C)cc1 the results were PAX8 reporter 73*, KKLEB cytotox -21, EWS-Fli block 26, HIF-2a block 43*, CF NFkB block 66*, CF NFkB inh conf 52*, HIF-2a conf 44* and HIF-1a counter 107*.
CC(C)(C)NS(=O)(=O)c1cc(C(=O)O)ccc1Cl was read as PAX8 reporter 2, KKLEB cytotox 0, EWS-Fli block -6, HIF-2a block 13 and CF NFkB block 10.
For O=C(Cn1ncc2c1-c1ccccc1OC2)N1CCc2ccccc21 the results were PAX8 reporter 21, KKLEB cytotox -4, EWS-Fli block -4, HIF-2a block -25 and CF NFkB block -9.
`NC(N)=NN=C(c1ccc(F)cc1)c1ccc(C(F)(F)F)cc1` gave PAX8 reporter 95*, KKLEB cytotox -21, EWS-Fli block 44, HIF-2a block 41*, CF NFkB block 72*, CF NFkB inh conf 81*, HIF-2a conf 34 and HIF-1a counter 86*.
